Sampled rows, rich in hits. Any-hit rate of the full collection: about 7.8%.
PK Bst: pyruvate kinase (B. stearothermophilus) modulation | purified pyruvate kinase, luminescence ATP production; ribose 5-phosphate activator present at AC10 | Potency, µM | hit rate 1.2% among 51,000; in the data active = potency below about 11 µM; inconclusive = mostly about 12 µM to 25 µM;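 the screen sought inhibitors and activators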
15-hLO inh: inhibitors of human 15-lipoxygenase (ALOX15); P16050; purified 15hLO-1, xylenol orange hydroperoxide absorbance; Potency, µM (top dose mostly 57.1 µM), most hits filed as inhibitors; hit rate 1.4% among 74,000; also: nearly all actives have a fitted effect of over 55% in size
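40 nM 15hLO-1 + cpd, 15 min RT; start w/ 50 uM AA (final), 6 min RT; stop/detect w/ 200 uM XO + 300 uM Fe(II) in 50 mM H2SO4, 30 min; A573/A405. Buffer 25 mM Hepes pH 7.5, 0.01% Triton X-100. No-enzyme wells as negative control.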
Tau filament bind: tau filament binding | P10636 | recombinant tau filaments, thioflavin S fluorescence, 15 h; filaments grown with octadecylsulfate alongside compound | Potency, µM (titrated, usually from 57.1 µM) | hit rate 2% among 71,000;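 also: actives lower thioflavin S fluorescence by blocking filaments or displacing dye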
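Quantitative HTS: thioflavine S signal from ODS-induced tau filaments, excited at 450 nm, emission 510 nm. Conditions: 1 uM tau, 30 uM ODS, 15 h at 37 C, pH 7.4.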
HEK293 cAMP cs: counter-screen for TSHR agonists: cAMP increase in parental HEK293. AID 938. parental HEK293 CNG cAMP sensor, membrane potential fluorescence. Potency, µM (top dose mostly 57.1 µM), hits mostly activators. hit rate 2.5% among 73,000; also: nearly all actives have a fitted effect of over 55% in size
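Parental HEK 293 cells stably expressing a cAMP-gated CNG channel were loaded with membrane potential dye containing 100 uM RO 20-1724 for 60 min. Compound added for 30 min; depolarization read as fluorescence intensity at 590 nm.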
TSHR ag: TSH receptor (human) agonism; hit rate 0.48% among 73,000; Potency, µM (highest dose often 57.1 µM), hits mostly activators; P16473; HEK293-CNG-TSHR cells (CNG channel as cAMP sensor), membrane potential dye, cAMP; active = well fitted activation curve with a large enough effect in the main read-out, with a control signal flat, not every such curve was filed as active; inconclusive = small, poorly fitted or top-dose-only effect, or a change in a side signal; inactive = no such curve, though single readings can be large or run the other way; reference of the percent scale not stated here;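 also: the control signal comes from parental cells without the receptor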
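HEK 293 cells stably expressing TSHR and a cAMP-gated CNG channel; parental CNG-only cells as counterscreen. Cells preloaded 60 min with membrane potential dye plus 100 uM RO 20-1724, then compound 30 min; fluorescence read at 590 nm.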
FLuc inh: inhibitors of firefly luciferase | P08659 | hit rate 2.2% among 72,000 | Potency, µM (titrated, usually from 57.1 µM), most hits filed as inhibitors | purified firefly luciferase, luminescence, 8 min | AID 411; also: nearly all actives have a fitted effect of over 40% in size
Target sequence (P08659 whole entry, looked up): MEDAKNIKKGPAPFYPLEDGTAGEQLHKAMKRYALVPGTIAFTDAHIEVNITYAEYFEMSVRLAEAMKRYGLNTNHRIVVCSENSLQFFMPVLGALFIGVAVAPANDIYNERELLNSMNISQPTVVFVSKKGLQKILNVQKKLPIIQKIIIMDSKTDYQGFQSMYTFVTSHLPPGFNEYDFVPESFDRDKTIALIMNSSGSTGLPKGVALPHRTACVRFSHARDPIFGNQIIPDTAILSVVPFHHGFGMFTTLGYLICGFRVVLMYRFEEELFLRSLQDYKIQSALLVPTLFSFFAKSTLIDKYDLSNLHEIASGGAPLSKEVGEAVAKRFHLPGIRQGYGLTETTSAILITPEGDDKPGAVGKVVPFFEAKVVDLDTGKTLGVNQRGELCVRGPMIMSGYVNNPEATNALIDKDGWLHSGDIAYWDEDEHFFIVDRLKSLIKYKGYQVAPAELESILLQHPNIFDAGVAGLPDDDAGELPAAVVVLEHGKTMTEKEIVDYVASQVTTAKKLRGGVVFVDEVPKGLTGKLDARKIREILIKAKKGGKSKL
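Here, luciferase activity is measured as luminescence following an 8 min room-temperature reaction at 10 uM ATP, pH 7.2. Every library sample is titrated.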
Of the large screens only hits and unclear results are named; the others gave an inactive call. Unless noted, calls follow the shape of the dose curve; as a rule, active = well fitted curve in the direction sought with a large enough effect; inconclusive = small, poorly fitted or top-dose-only effect, or another doubt; inactive = no such curve, though single readings can be large; an effect the other way counts as inactive or inconclusive.

COc1c(-c2ccccc2)oc2c(ccc3occc32)c1=O	HEK293 cAMP cs 40µM, TSHR ag inconclusive (no result: PK Bst)
COC(=O)c1ccc(C(NC(=O)OCc2ccccc2)/C(C)=C/[C@@H](C)C(=O)N[C@@H](CO)Cc2ccccc2)cc1 (stereo partly drawn)	HEK293 cAMP cs inconclusive, TSHR ag inconclusive (no result: PK Bst, FLuc inh)
CC(=O)O[C@@H]1[C@H]([N+]2(C)CCCCC2)C[C@@H]2[C@@H]3CC[C@@H]4C[C@@H](OC(C)=O)[C@H]([N+]5(C)CCCCC5)C[C@@]4(C)[C@H]3CC[C@]21C	none (no result: PK Bst)
COc1cc2cc(C(c3nnnn3C3CCCC3)N3CCc4ccccc43)c(=O)[nH]c2cc1OC (stereo not drawn)	15-hLO inh 20µM
CC(C)c1nc(-c2c(N)n(C)c(=O)n(C)c2=O)sc1C(=O)C(C)(C)C	HEK293 cAMP cs 16µM, TSHR ag inconclusive
COc1cc(NC(=O)CN2c3cccc4cccc(c34)S2(=O)=O)cc(OC)c1OC	PK Bst 0.81
COc1ccc(N2CCN(C(=O)c3ccc(C)c(Cl)c3)CC2)cc1	PK Bst 6.4, Tau filament bind inconclusive
CCCn1nc(NC(=O)c2cccs2)c2cc3cc(OC)ccc3nc21	15-hLO inh inconclusive, FLuc inh 10µM
CC(C)=C[C@H]1[C@@H](C(=O)Oc2ccccc2C(C)C)C1(C)C	HEK293 cAMP cs inconclusive, TSHR ag inconclusive (no result: PK Bst)
CCc1ccc(NC(=O)NCCN2CCc3ccccc3C2)cc1	15-hLO inh inconclusive, Tau filament bind 13µM
Cc1ccc(-c2nn3c(-c4ccco4)nnc3c3ccccc23)cc1S(=O)(=O)NCC1CCCO1 (stereo not drawn)	HEK293 cAMP cs 20µM, TSHR ag inconclusive
Cc1ccc(-n2nc(C)c(C3C(C#N)=C(N)OC4=C3C(=O)CC(C)(C)C4)c2Cl)cc1 (stereo not drawn)	15-hLO inh inconclusive, HEK293 cAMP cs 25.1µM, TSHR ag inconclusive
CC1CCCN(Cc2nc3c(c(=O)n(C)c(=O)n3C)n2Cc2c(F)cccc2Cl)C1 (stereo not drawn)	FLuc inh 6.3µM (no result: PK Bst)
COc1ccc(NC(=O)c2[nH]c(C)c(C(C)=O)c2C)cc1Cl	15-hLO inh 32µM
O=C(Nc1ccc(Cl)cc1)Nc1ccccc1C(=O)NCc1ccco1	FLuc inh 7.9µM (no result: PK Bst)
Cc1occc1-c1nnc(SCC(=O)Nc2ccc(F)cc2)n1Cc1ccccc1	HEK293 cAMP cs inconclusive, TSHR ag inconclusive
CC1CCC2C(=O)OC(COc3ccc(C(C)(C)C)cc3)CN2C1c1ccc(Br)cc1 (stereo not drawn)	none (no result: PK Bst, Tau filament bind, FLuc inh)
Cc1ccccc1OCc1nnc(SCC(=O)NCc2ccccc2)n1C	none
CCOC(=O)c1ccccc1NC(=O)CSc1nnc(COc2ccccc2C)n1C	HEK293 cAMP cs 16µM, TSHR ag inconclusive
CC(C)Cn1cnc2c(Sc3c([N+](=O)[O-])ncn3C)nc(N)nc21	none (no result: PK Bst)
COC(=O)c1[nH]c2ccc(Cl)cc2c1NC(=O)CN1CCC(C(N)=O)CC1	HEK293 cAMP cs 16µM, TSHR ag inconclusive (no result: PK Bst)
C=CCN1CCc2cc(O)c(O)cc2[C@H](c2ccccc2)C1	Tau filament bind inconclusive (no result: PK Bst)
O=C(Nc1nc(-c2cccs2)cs1)c1cccc(S(=O)(=O)N2CCCCC2)c1	none
CCOC(=O)c1ccccc1NC(=O)CSc1nnnn1C1CCCCC1	HEK293 cAMP cs 32µM, TSHR ag inconclusive
CC(=O)N=C(N)Sc1nc2ccccc2[nH]1	PK Bst inconclusive, FLuc inh 13µM (no result: 15-hLO inh, Tau filament bind, HEK293 cAMP cs, TSHR ag)
CCN1CCN(Cc2ccc(NC(=O)Nc3ccccc3OC)cc2)CC1	15-hLO inh 3.2µM, FLuc inh inconclusive (no result: PK Bst)
CCOc1ccc2[nH]c(=O)c(CN(Cc3nnnn3Cc3ccco3)C3CCCCC3)cc2c1	15-hLO inh 3.2µM, HEK293 cAMP cs inconclusive, TSHR ag inconclusive
C[C@](O)(c1ccccc1)c1nccc2ccccc12	none (no result: PK Bst, TSHR ag)
Cc1ccc(C)c(NS(=O)(=O)c2c(C)ccc3nsnc23)c1	Tau filament bind 13µM
COc1ccc(-c2nc(-c3ccc(Br)cc3)no2)c(OC)c1	PK Bst 6.3, FLuc inh 2.5µM
N#CCCn1c(=O)c(CCc2ccccc2)nc2cnc(OCc3ccccc3)nc21	HEK293 cAMP cs 4µM, TSHR ag inconclusive (no result: PK Bst)
COc1ccc(-c2ccc(SCC(=O)N3CCOCC3)nn2)cc1	FLuc inh 12.6µM
Cc1ccccc1Cn1c(CN2CCN(c3ccc(F)cc3)CC2)nc2c1c(=O)n(C)c(=O)n2C	15-hLO inh 20µM, HEK293 cAMP cs inconclusive, TSHR ag inconclusive (no result: PK Bst)
COc1ccc2[nH]c(=O)c(CN(Cc3ccccc3OC)Cc3nnnn3CC3CCCO3)cc2c1 (stereo not drawn)	15-hLO inh 20µM, HEK293 cAMP cs inconclusive, TSHR ag inconclusive
COc1ccc(CNC(=O)COC(=O)c2ccc3c(c2)OCCO3)cc1	none
COc1ccc(Oc2ncc3nc(C)c(=O)n(Cc4cccs4)c3n2)cc1	HEK293 cAMP cs inconclusive, TSHR ag inconclusive (no result: PK Bst)
O=C(CSc1ccc(-c2ccc(F)cc2)nn1)N1CCCCC1	none
Nc1nc(-c2ccccc2)cs1	none (no result: PK Bst, FLuc inh)
Cc1nc2sccn2c1-c1csc(NCc2ccccc2)n1	none
CC(C)(N)CO[C@H]1C[C@H]2CC[C@@]1(C)C2(C)C	none (no result: PK Bst)
CCC(C)C(=O)OC1CC(C)C=C2C=CC(C)C(CCC3CC(O)CC(=O)O3)C21 (stereo not drawn)	none (no result: PK Bst, Tau filament bind, HEK293 cAMP cs, TSHR ag, FLuc inh)
O=C(Nc1ccc(CN2CCOCC2)cc1)c1ccc(-c2ccc(Br)cc2)o1	PK Bst 7.07, HEK293 cAMP cs 25.1µM, TSHR ag inconclusive
Nc1nc2c(ncn2[C@@H]2C=C[C@@H](CO)C2)c(=O)[nH]1	none (no result: PK Bst)
COc1ccc2[nH]c(=O)c(C(c3nnnn3C(C)(C)C)N(Cc3ccco3)CC3CCCO3)cc2c1 (stereo not drawn)	HEK293 cAMP cs 16µM, TSHR ag inconclusive
O=C1OCC(c2ccccc2)=C1c1ccc(S(=O)(=O)N2CCOCC2)s1	none
